Screening results deposited in PubChem BioAssay by several laboratories.
PLAP act: human PLAP activation | purified PLAP enzyme, luminescent substrate read-out; hits give high values | activation fold at 20 µM | 96,000 tested, 1.2% active; in the data active means activation fold above about 2
M1 agonist: M1 muscarinic receptor agonism. CHO-M1 cells, Fluo-4 calcium fluorescence, agonist mode; hits give high values. B-score at 10 µM. 64,000 tested, 3% active. AID 626;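 active means fluorescence rise, raw or as B-score row- and column-corrected plate score, outside the 99.7% band of its plate's samples, either direction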
M1 antagonist: blocks the rat M1 muscarinic receptor response to acetylcholine; AID 628; 64,000 tested, 3.4% active; CHO-M1 cells, Fluo-4 calcium, ACh EC80 antagonist mode; hits give low values; B-score at 10 µM; P08482;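 active means calcium fluorescence response, raw or row-and-column corrected B-score, differing from the plate sample mean either way at a set confidence level, mostly lower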
Target sequence (P08482 whole entry, looked up): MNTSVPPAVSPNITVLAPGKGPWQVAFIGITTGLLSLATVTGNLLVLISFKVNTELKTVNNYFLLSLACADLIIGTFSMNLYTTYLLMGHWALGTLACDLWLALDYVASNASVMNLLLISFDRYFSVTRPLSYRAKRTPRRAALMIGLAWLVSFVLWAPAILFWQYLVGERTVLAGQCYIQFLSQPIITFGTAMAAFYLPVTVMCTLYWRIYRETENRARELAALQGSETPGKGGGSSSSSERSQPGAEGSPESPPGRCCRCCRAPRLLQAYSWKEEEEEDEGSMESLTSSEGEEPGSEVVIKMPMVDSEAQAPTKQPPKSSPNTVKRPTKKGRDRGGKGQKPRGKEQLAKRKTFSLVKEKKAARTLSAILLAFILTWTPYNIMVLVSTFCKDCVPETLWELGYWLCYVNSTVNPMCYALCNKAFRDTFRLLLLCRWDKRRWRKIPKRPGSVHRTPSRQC
Cav3 T inh: human Cav3.2 channel inhibition, primary screen; O95180; Cav3.2-expressing cells, Fluo-4 calcium fluorescence FDSS; hits give low values; B-score at 10 µM; 100,000 tested, 4% active;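 active means single-dose well whose peak fluorescence ratio is a statistical outlier from its plate by either plate-standardised score or position-corrected B-score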
* hit, by the source's call; / = no result shown. The list is not random: actives were taken first. Their share in the collection is about 7.6%.

SMILES	PLAP act	M1 agonist	M1 antagonist	Cav3 T inh
COc1ccc(Cl)cc1-c1n[nH]c(=S)n1C1CCCCC1	2.4*	/	/	-5*
CN1/C(=C\C=Nc2ccccc2)C(C)(C)c2ccccc21	0.9	/	/	-0.83
CCn1c(COc2ccccc2C)nnc1SCC(=O)CC(=O)Nc1ccccc1OC	1	1.8	0.52	-4.9*
COCCNC(=O)c1ccc2c(=O)n(Cc3ccco3)c(SCC(=O)NC3CCCC3)nc2c1	2.2*	/	/	1.9
COc1ccc(-c2cc(C(=O)N3CCN(C(c4ccccc4)c4ccccc4)CC3)no2)cc1OC	1.1	5.4	-0.6	-6.3*
CCCS(=O)(=O)N1CCCC(C(=O)NCCCN2CCN(c3cccc(Cl)c3)CC2)C1 (stereo not drawn)	1.6	-0.97	-0.057	/
O=C1NC(c2ccccc2)C(C(=O)c2cccs2)=C1O (stereo not drawn)	0.8	0.11	-0.61	0.21
O=C(c1cnn2c1NC(c1ccco1)CC2C(F)(F)F)N1CCN(c2cccc(Cl)c2)CC1 (stereo not drawn)	1.4	-0.6	0.095	-4.2*
COc1ccc(N2CCN(CCNC(=O)Nc3ccc(Cl)cc3)CC2)cc1	1.1	/	/	1.6
C=CCNc1oc(/C=C/c2ccccc2)nc1C#N	0.9	/	/	-0.2
CCc1cc(C)cc(OCCNC(=O)c2cncc(Br)c2)c1	0.8	/	/	-3.1
CC(C)C(=O)NCCSc1c[nH]c2ccccc12	1	/	/	2.8
COc1c(Br)cc(Br)cc1C(=O)O	1.3	-0.47	0.67	0.84
Cc1noc(C)c1CSc1nc2[nH]ncc2c(=O)n1-c1ccccc1	/	0.0024	0.75	-0.075
CN(c1ncc(C(F)(F)F)cc1Cl)n1cc(C(N)=O)c2ccccc2c1=O	0.9	/	/	0.0091
CCCCCCC(=O)NC(Nc1ccc(S(N)(=O)=O)cc1)C(Cl)(Cl)Cl (stereo not drawn)	0.9	/	/	-1.5
COc1cccc(Cn2cnc3c(NS(=O)(=O)c4ccc(Cl)cc4)c(C)c(C)cc32)c1	1.1	/	/	1.1
CC1CC(C)(C)N(C(=O)CN2C(=O)c3ccccc3C2=O)c2ccccc21 (stereo not drawn)	/	/	/	4.5*
CC(NC(=O)c1cccnc1)c1ccc2c(c1)OCO2 (stereo not drawn)	1	0.32	0.65	0.98
O=c1[nH]n2c(=O)c3c([nH]c2c1N=Nc1cccc(C(F)(F)F)c1)CCCC3	/	/	/	-3.2
Cc1ccc(N2CCN(C(=O)CN3C(=O)c4ccccc4C3=O)CC2)cc1	0.9	/	/	0.99
Cc1ccc(-c2noc(CN(C(=O)C(c3ccccc3)c3ccccc3)C(C)C)n2)cc1	1.1	/	/	-8.5*
COc1ccccc1NC(=O)CN1C(=O)C(C)Oc2ccccc21 (stereo not drawn)	1.1	-3.4*	0.23	-0.011
COc1ccc(-c2nc(=S)[nH][nH]2)cc1	2*	0.19	0.13	0.65
CSc1cccc(NC(=O)C2CCCN(S(=O)(=O)c3ccc(F)cc3)C2)c1 (stereo not drawn)	1.1	-0.41	-0.49	-6.3*
SMILES	PLAP act	M1 agonist	M1 antagonist	Cav3 T inh
Cc1ccc(N(CC(=O)O)S(C)(=O)=O)cc1Cl	0.9	-0.53	-0.085	1.5
O=C(NCc1ccc(F)cc1)c1cnc(-c2ccccn2)nc1C(F)(F)F	1.4	/	/	0.41
CC[C@@H](C)C(NC(=O)OC(C)(C)C)c1cn([C@@H](Cc2ccc(O)cc2)C(=O)N2CCN(C(=O)OC(C)(C)C)CC2)nn1 (stereo partly drawn)	/	/	/	-0.64
O=C(NCCNc1ccc([N+](=O)[O-])cc1)c1ccccc1Br	0.8	/	/	-0.0073
COC(=O)Cc1cc(=O)[nH]c(Nc2nc3ccccc3o2)n1	2.6*	1.9	-0.12	3.5*
O=C(NCC(c1cccs1)N1CCOCC1)c1cc2ccccc2o1 (stereo not drawn)	1.7	-1.4	-0.22	-0.36
CC(=O)c1cc2c(cc1NS(=O)(=O)c1ccc(C)cc1)OCCO2	0.9	0.012	-0.015	-0.0092
CSCSC1=C(C#N)C(c2ccc(Cl)cc2)C(C(C)=O)=C(C)N1 (stereo not drawn)	1.1	-0.022	0.5	-5.5*
CCOC(=O)Cc1[nH]nc2c1C(C1C=CCCC1)C(C#N)=C(N)O2 (stereo not drawn)	2.1*	-0.23	0.88	2.6
CC(C)C(=O)NC(Nc1cccc2cccnc12)C(Cl)(Cl)Cl (stereo not drawn)	1	/	/	-5.1*
O=C(N/N=C1\CCCc2ccccc21)c1ccc([N+](=O)[O-])cc1Cl	1	/	/	0.12
CCOC(=O)CSc1nc2ccccc2c(=O)n1CC1COc2ccccc2O1 (stereo not drawn)	0.9	0.4	-0.2	0.28
CCCCOC(=O)Sc1nc2ccccc2o1	1.1	0.34	-0.92	0.053
CCN1C(=S)SC(=O)C1=C1C=C(C)N(CCOC)C(C)=C1	0.8	44*	-0.7	/
O=C(NCCc1c[nH]c2ccccc12)c1cc2sccc2n1Cc1ccccc1	0.9	/	/	-5*
O=C1CC(c2nc3ccccc3[nH]2)CN1c1cccc(C(F)(F)F)c1 (stereo not drawn)	/	-0.35	-0.4	-5.4*
CCOc1ccc(N(CC(=O)NC(C)CC)S(=O)(=O)c2c(C)noc2C)cc1 (stereo not drawn)	1.1	0.53	0.84	0.93
Cc1ccc(CNS(=O)(=O)N(C)C)cc1	0.8	/	/	0.2
CS(=O)(=O)N1CCN(c2nnc(-c3ccccc3)c3ccccc23)CC1	1.8	1	-0.55	0.026
CCCCC(=O)Nc1sc2c(c1C(=O)OCC)CCC(C=O)=C2Cl	1	/	/	-0.021
CCOc1ccc(OCc2ccc(C(=O)N3CCc4ccccc4C3)o2)cc1	1	/	/	-2.8*
CSCC[C@H](NC(=O)OC(C)(C)C)C(=O)N/N=C/c1c(C)[nH]c(=O)[nH]c1=O	2.2*	/	/	/
O=C1N[C@@H](Cc2cnc[nH]2)C(=O)N2CCC[C@@H]12	/	-0.24	0.26	/
COc1ccccc1NC(=O)N(Cc1ccco1)Cc1cc2c(C)ccc(C)c2[nH]c1=O	/	1.5	-1.6	-6*
CCN1CCN(C(=O)c2ccc3c(c2)N(Cc2ccc(F)cc2)C(=O)c2ccccc2S3=O)CC1 (stereo not drawn)	/	-1	-0.05	-7.2*
SMILES	PLAP act	M1 agonist	M1 antagonist	Cav3 T inh
O=C(O)c1cnc(-c2ccccc2)nc1Sc1cccc(Cl)c1	1.5	/	/	-6.3*
Cc1ccc2nc(NC(=O)Cc3cccs3)sc2c1	1.2	/	/	-3.6*
COc1ccc(CC(=O)OCC(=O)Nc2c(C)n(C)n(-c3ccccc3)c2=O)cc1	1	-0.24	-0.17	0.31
Cc1cc(C)c2nc(NC3=NCN(CCN4CCOCC4)CN3)nc(C)c2c1	1.3	-1.2	0.59	/
C=CCSC1=N/C(=C\c2ccc(C)o2)C(=O)S1	1.2	-1.1	-0.49	-0.44
CC(C)OC(=O)CC(=O)c1sc2nc3c(cc2c1N)CN(C)CC3	1.4	7.3*	0.055	-0.33
CCNC(=O)/C(=C/c1ccc2c(c1)OCO2)NC(=O)c1ccc(Br)cc1	1	/	/	-0.83
CN(C)CCCNC(=O)c1ccc(Cl)c(S(=O)(=O)N(C)c2ccccc2)c1	1.2	/	/	0.4
COc1ccc(OC)c(C2C3=C(CCCC3=O)Nc3nc4ccccc4n32)c1 (stereo not drawn)	/	-0.69	0.27	/
COc1ccc(N=CC2=C(Nc3ccc(OC)cc3)c3c(C)nn(-c4ccccn4)c3CC2)cc1	/	/	/	-4.2*
CCCN(CCC)C(=O)CSc1nc2n[nH]c(C)c2c(=N)n1-c1ccc(OCC)cc1	1	1.4	0.38	-6.2*
O=C(CN(Cc1ccco1)C(=O)c1ccccc1)Nc1ccc(Cl)c(Cl)c1	0.8	/	/	-8.7*
O=C(Cc1ccc2cccnc2c1)c1ccc(O)cc1O	1	-1.8	-0.29	-0.32
